The structures appear in SMILES notation. Records with an inconclusive call do not appear. Calls of active or inactive are those of the source. The call rests on the fitted dose curve; in most records, active means well fitted cell-killing curve with a large enough effect; inconclusive means small, poorly fitted or top-dose-only effect, or effect the other way; inactive means no such curve, though single readings can be large or run the other way.
Potency means the concentration at half of the fitted maximal effect.

The assay can be described thus: Viability qHTS for spleen associated tyrosine kinase inhibitor (SYKi) drug resistant MV4-11 cells (AID 1963824). Further: nearly all actives have a fitted effect of over 35% in size. Conditions: SYKi-resistant MV4-11 viability, CellTiter-Glo, 72 h; series mostly up to 45 µM; viability, % of control: at the top concentration. An outline of the steps:
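SYK-inhibitor-resistant MV4-11 AML cells were seeded at 500 per well onto compound and cultured 72 hours (37 °C, 5% CO2). CellTiter-Glo was then added, and after 10 min at room temperature, luminescence gave viability.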
(Quantitative high-throughput screening tests each substance at several concentrations.)
In the case of `CC(C)(C)c1ccc(S(=O)(=O)Nc2ccc(Cl)cc2C(=O)c2cc[n+]([O-])cc2)cc1`, the Potency was 20.6 µM (active).

Consider `CC(C)=CCC/C(C)=C/COCC1OC(n2ccc(=O)[nH]c2=O)C(O)C1O` (stereo not given), for which the Potency is 11.4 µM (active).

Take `Cc1noc(-c2ccc(-c3ccc(CC(=O)O)cc3)cc2)c1NC(=O)O[C@H](C)c1ccccc1Cl`: the Potency was 20.6 µM (active).

As to `COc1cnc(-c2ccc(Cn3c(CC(C)(C)C(=O)O)c(SC(C)(C)C)c4cc(OC[C@@H]5Cc6ccccc6N5C(C)=O)ccc43)cc2)nc1`, the Potency is 12.8 µM (active).

As for `COC(=O)c1ccc2c(c1)[nH]c1ncnc(NCCCN3CCCCC3)c12`, the Potency is 9.2 µM (active).

With `C=CC(C)(O)C(O)CC1C(C)(O)C(O)C(O)C2C(C)(C)CCCC21C` (stereo not given), the “viability, % of control” value is 77.7% (inactive).

Take `CC[C@H]1OC(=O)[C@H](C)[C@@H](O[C@H]2C[C@@](C)(OC)[C@@H](O)[C@H](C)O2)[C@H](C)[C@@H](O[C@@H]2O[C@H](C)C[C@H](N(C)C)[C@H]2O)[C@@](C)(O)C[C@@H](C)[C@@H]2N[C@@H](COCCOC)OC([C@H]2C)[C@]1(C)O`: the “viability, % of control” value is 83.2% (inactive).

In the case of `COc1c(C)c(C(=O)c2ccc(N)c(C(=O)O)c2)n2ccccc12`, the Potency result is “inactive”.

For the compound `CC1(C)CC[C@]2(C(=O)O[C@@H]3O[C@H](CO)[C@@H](O)[C@H](O)[C@H]3O)CC[C@]3(C)C(=CCC4[C@@]5(C)CC[C@H](O[C@@H]6O[C@H](C(=O)O)[C@H](O)[C@H](O)[C@H]6O)C(C)(C)C5CC[C@]43C)[C@@H]2C1` (stereo not given in full), the Potency is 4.85 µM (active).

For the compound `COc1c(C)c2c(c(O)c1C/C=C(\C)CC/C=C(\C)CCC(=O)O)C(=O)OC2`, the “viability, % of control” value was 87.3% (inactive).

(Values after PubChem BioAssay (NCATS).)
